For 26 compounds, Potency and max response results are on record in PubChem BioAssay AID651813 (National Center for Advancing Translational Sciences (NCATS), 2012).

About 1,100 (52%) of roughly 2,100 compounds were called active. Another 27% or so got no clear call; they are omitted. The call rests on the fitted dose curve; in most records, active means well fitted inhibition curve with a large enough effect; inconclusive means small, poorly fitted or top-dose-only effect; inactive means no such curve, though single readings can be large or run the other way. So high a share suggests a set chosen from earlier hits. The list shows a part of the results.
Potency means the concentration at half of the fitted maximal effect.

Sequence of DNA dC->dU-editing enzyme APOBEC-3G (Homo sapiens) (Q9HC16 whole entry, looked up): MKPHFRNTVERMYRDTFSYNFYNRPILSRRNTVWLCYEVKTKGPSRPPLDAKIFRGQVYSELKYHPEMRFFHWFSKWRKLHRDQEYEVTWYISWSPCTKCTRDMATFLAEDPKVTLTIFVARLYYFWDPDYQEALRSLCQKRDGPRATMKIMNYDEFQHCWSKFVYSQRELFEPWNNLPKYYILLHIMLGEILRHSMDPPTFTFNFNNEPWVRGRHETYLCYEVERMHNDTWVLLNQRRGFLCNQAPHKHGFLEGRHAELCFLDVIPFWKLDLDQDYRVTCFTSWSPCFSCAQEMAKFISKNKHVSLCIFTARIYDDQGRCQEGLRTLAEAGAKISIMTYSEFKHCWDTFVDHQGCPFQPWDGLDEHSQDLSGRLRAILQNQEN

The assay addresses DNA dC->dU-editing enzyme APOBEC-3G (Homo sapiens) (UniProt Q9HC16). Put plainly: qHTS for inhibitors of Vif-A3G interactions: Cherry picks counterscreen.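 Further: hits raise yellow fluorescence by blocking Vif-driven A3G-eYFP degradation; nearly all actives have a fitted effect of over 70% in size.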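 On max response: max response given as percent of control signal.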 The settings on record: HeLa A3G-eYFP + Vif (tagged APOBEC3G with the HIV-1 protein that degrades it), eYFP fluorescence, 24 h. In short, it runs like this:
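HeLa cells stably expressing A3G-eYFP and Vif were treated for 24 h at 37 deg C with compounds at several concentrations; yellow fluorescence (Ex 488 nm, Em 500-530 nm) read by Acumen Explorer, MG132 as positive control.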
(In general: qHTS replaces the single test concentration by a dilution series.)
For the compound `Cc1cc(C)cc(C(=O)N2CC(=O)Nc3ccccc32)c1`, the Potency was 0.704 µM (active).
The same measure, in the same setting: the same measure for `Cc1nc2cc(NC(=O)CSc3nc4c(C)cccc4cc3C#N)ccc2s1`: 20.6 µM (active).
`CCCCN(C(=O)c1ccc([N+](=O)[O-])s1)c1c(N)n(CCCC)c(=O)[nH]c1=O`: the max response is -2.12% (inactive).
Take `Cc1sc2nc(SCC(=O)N3CCOCC3)[nH]c(=O)c2c1-c1ccccc1`: the max response was -5.17% (inactive).
As to `CCS(=O)(=O)N1CCc2cc(C(=O)N3CCN(c4cccc(C(F)(F)F)c4)CC3)ccc21`, the max response was -3.11% (inactive).
With `Cc1ccc(C2=NN(C(=O)c3cccs3)C(c3ccccc3O)C2)cc1` (stereo unspecified), the max response was 20.9% (inactive).
On the same count and under the same terms, the same measure for `CCc1ccc(C(=O)NC(=S)Nc2ccc(N3CCOCC3)cc2)cc1`: 0.165% (inactive).
`NNC(=O)c1oc2nc(-c3ccccc3)cc(-c3ccco3)c2c1N`: the Potency is 18.4 µM (active).
With `COc1cc(OC)c(OC)cc1/C=C1\CC(C)C/C(=C\c2cc(OC)c(OC)cc2OC)C1=O` (stereo unspecified), the Potency is 20.6 µM (active).
With `O=[N+]([O-])c1ccccc1C=NNC(=S)NN=Cc1ccccc1[N+](=O)[O-]`, the Potency was 8.86 µM (active).
Take `O=C(NCCc1ccccc1Cl)c1ccc(Cn2c(=O)c3cccn3c3cccnc32)cc1`: the Potency was 14.6 µM (active).
For `COCCCNC(=S)N/N=C/c1cccc(OC)c1O`, the max response is 7.9% (inactive).
Turning to `NC(=O)C1CCN(c2nc3ccccc3nc2NS(=O)(=O)c2ccc(Br)cc2)CC1`, the max response was -5.92% (inactive).
The same measure, in the same setting: the same measure for `C/C(CCC(C)C)=N\NC(=S)NCc1ccccc1`: -18.4% (inactive).
In the case of `CN(C)c1ccc2ccc3cccc4ccc1c2c34`, the Potency was 13 µM (active).
As to `CCN(CC)c1ccc(/C=N/NC(=O)c2ccco2)c(O)c1`, the Potency is 7.9 µM (active).
With `COc1ccc(NC(=O)C2Cc3c(-c4cccc(C(C)=O)c4)ccnc3O2)cn1` (stereo unspecified), the Potency was 1.4 µM (active).
Consider `COc1ccccc1CCC(=O)Nc1ccc2c(c1)c(=O)n(C)n2Cc1ccc(F)cc1`, for which the Potency was 17.7 µM (active).
`CCCNc1c(F)c(F)c2c(C)c3ccccc3nc2c1F`: the Potency was 12.5 µM (active).
With `Brc1ccc2c(c1)C(c1cccnc1)=NNC(c1cccs1)=N2`, the Potency was 8.86 µM (active).
In the case of `O=C(OCCC12CC3CC(CC(C3)C1)C2)c1ccc(NCc2cc(O)ccc2O)cc1`, the max response is 25.7% (inactive).
For `Cc1ccc(-c2nc3sc(C#N)c(N)n3c(=O)c2C#N)cc1`, the Potency was 25.9 µM (active).
Same read-out and setting: the same measure for `Cc1cccc2[nH]cc(/C=C3/C=Nc4ccccc43)c12`: 18.4 µM (active); for `O=C(CSc1ccccc1)Nc1nc2ccccc2[nH]1`: 9.94 µM (active).
On to `S=C(NN=Cc1ccccn1)Nc1ccccn1`, for which the max response is 20.1% (inactive).
Take `Cc1cc(NC(=O)/C(C#N)=C\c2ccc(-c3ccc(SC(F)F)cc3)o2)n(-c2ccccc2)n1`: the Potency is 2.59 µM (active).
